Results filed as inconclusive are left out. Where a structure was tested more than once in an assay, its records may differ in their call. Calls of active or inactive are those of the source. Rule for the calls, unless noted: active = hit-call score of the fitted dose curve at least 0.9, where 1 is the maximum; inactive = score below 0.9.
Assays:
[1] = target: Retinoic acid receptor RXR-alpha (Homo sapiens) (UniProt P19793); assay: OT_NURR1_NURR1RXRa_1440: Odyssey Thera (OT) 24-hour HEK293T Protein Complementation Assay for Nurr1/retinoid X receptor (RXR) (AID 2283386; active = hit-call score of the fitted dose curve at least 0.9, where 1 is the maximum)
Retinoic acid receptor RXR-alpha (Homo sapiens), sequence (P19793 whole entry, looked up, the tested form may be a part): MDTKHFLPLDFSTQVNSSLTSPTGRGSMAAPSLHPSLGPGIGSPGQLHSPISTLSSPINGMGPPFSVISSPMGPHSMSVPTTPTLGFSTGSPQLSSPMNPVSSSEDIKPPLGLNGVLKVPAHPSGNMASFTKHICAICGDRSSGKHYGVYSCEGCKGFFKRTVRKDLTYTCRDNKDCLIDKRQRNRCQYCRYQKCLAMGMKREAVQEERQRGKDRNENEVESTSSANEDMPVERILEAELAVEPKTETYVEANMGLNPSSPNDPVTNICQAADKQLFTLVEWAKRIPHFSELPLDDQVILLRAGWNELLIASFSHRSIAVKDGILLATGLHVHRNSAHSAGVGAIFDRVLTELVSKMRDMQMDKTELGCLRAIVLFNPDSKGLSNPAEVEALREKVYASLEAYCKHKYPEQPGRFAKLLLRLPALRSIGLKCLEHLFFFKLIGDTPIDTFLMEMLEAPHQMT
How it was run: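 Fluorescence PCA read-out; HEK293T; 24 h post-dose; bait/prey fused to reporter fragments; gain-of-signal fit vs DMSO negative control.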

[2] = target: Peroxisome proliferator-activated receptor gamma (Homo sapiens) (UniProt P37231); assay: OT_PPARg_PPARgSRC1_0480: Odyssey Thera (OT) 8-hour Protein-Complementation Assay for Peroxisome Proliferator-activated Receptor Gamma / SRC-1 Co-activator (AID 2283387; active = hit-call score of the fitted dose curve at least 0.9, where 1 is the maximum;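 note: nuclear to cytoplasmic split Venus YFP fluorescence ratio reporting PPARg SRC-1 interaction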)
Peroxisome proliferator-activated receptor gamma (Homo sapiens), sequence (P37231 whole entry, looked up, the tested form may be a part): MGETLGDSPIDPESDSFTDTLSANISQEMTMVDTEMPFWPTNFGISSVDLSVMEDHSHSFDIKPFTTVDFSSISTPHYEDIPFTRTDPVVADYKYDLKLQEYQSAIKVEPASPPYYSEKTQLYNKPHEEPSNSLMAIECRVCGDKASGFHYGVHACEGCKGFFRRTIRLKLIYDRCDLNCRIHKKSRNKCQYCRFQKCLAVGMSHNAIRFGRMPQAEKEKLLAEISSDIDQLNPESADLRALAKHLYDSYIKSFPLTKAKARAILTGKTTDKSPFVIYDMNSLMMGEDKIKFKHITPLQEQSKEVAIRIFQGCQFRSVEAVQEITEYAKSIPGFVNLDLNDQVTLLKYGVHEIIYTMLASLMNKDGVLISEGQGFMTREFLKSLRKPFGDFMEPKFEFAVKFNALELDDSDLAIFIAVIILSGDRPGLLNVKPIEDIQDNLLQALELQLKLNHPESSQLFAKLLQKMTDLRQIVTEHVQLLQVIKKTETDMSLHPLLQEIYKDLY
How it was run: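 Read-out: 488 nm N/C fluorescence ratio from complemented Venus YFP fragments, ≥350 cells per image, gain-of-signal fitted against DMSO baseline. Fusions of PPARg/SRC-1 with IFP1/IFP2 expressed transiently in HEK293T; compounds applied 8 h.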

[3] = target: Peroxisome proliferator-activated receptor gamma (Homo sapiens) (UniProt P37231); assay: OT_PPARg_PPARgSRC1_1440: Odyssey Thera (OT) 24-hour Protein-Complementation Assay for Peroxisome Proliferator-activated Receptor Gamma/ SRC-1 Co-activator (AID 2283388; active = hit-call score of the fitted dose curve at least 0.9, where 1 is the maximum;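 note: nuclear to cytoplasmic ratio of reconstituted Venus YFP fluorescence in fixed imaged cells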)
How it was run: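 Cells carrying the PPARg/SRC-1 fragment-complementation reporter receive compound for 24 hours, are fixed and counterstained with Draq5, then imaged. Increased nuclear relative to cytoplasmic YFP fluorescence above DMSO baseline indicates binding activity.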

[4] = CEETOX_H295R_11DCORT: CeeTox H295R High-throughput Steroidogenesis Assay for 11-Deoxycortisol (11DCORT) (AID 2283432); details: actives raise or lower the signal;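 for AC50: 11-deoxycortisol secreted into the medium measured by LC-MS/MS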
How it was run: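 H295R cells; 10 uM forskolin prestim 48 h; compound in 0.1% DMSO 48 h; media extracted with MTBE; 11-deoxycortisol by LC-MS/MS, 7-point standard curve; gain/loss vs DMSO baseline; viability by MTT in same wells.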

[5] = CEETOX_H295R_OHPREG: CeeTox H295R High-throughput Steroidogenesis Assay for OH-Pregnenolone (OHPREG) (AID 2283434); details: actives raise or lower the signal
How it was run: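 H295R, 10 uM forskolin pre-stim 48 h; test chemical 48 h, 0.1% DMSO final. MTBE extraction, reverse-phase C18 HPLC-ESI+ MS/MS of medium. Gain/loss vs DMSO; viability by MTT in same wells.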

[6] = CEETOX_H295R_OHPROG: CeeTox H295R High-throughput Steroidogenesis Assay for OH-Progesterone (OHPROG) (AID 2283435); details: actives raise or lower the signal;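 for AC50: 17alpha-hydroxyprogesterone secreted into medium measured by HPLC-MS/MS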
How it was run: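 HPLC-MS/MS quantification of 17alpha-hydroxyprogesterone secreted by H295R cells after 48 h chemical exposure, following 48 h 10 uM forskolin prestimulation. Gain or loss of signal fitted relative to DMSO. Viability checked by MTT in the same wells.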

[7] = CEETOX_H295R_CORTIC: CeeTox H295R High-throughput Steroidogenesis Assay for Corticosterone (CORTIC) (AID 2283437); details: actives raise or lower the signal;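 note: corticosterone secreted into medium quantified by mass spectrometry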
How it was run: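 48 h forskolin (10 uM) prestim, then 48 h chemical exposure, final DMSO 0.1%. Readout: corticosterone in medium by LC-MS/MS after MTBE extraction. Gain/loss fit vs DMSO; MTT viability in same wells.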

[8] = CEETOX_H295R_CORTISOL: CeeTox H295R High-throughput Steroidogenesis Assay for Cortisol (AID 2283438); details: actives raise or lower the signal;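 note: cortisol secreted into medium quantified by LC-MS/MS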
How it was run: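 Read-out: cortisol in culture medium by reverse-phase C18 HPLC with ESI-positive tandem MS, after MTBE liquid-liquid extraction. Cells: human adrenal H295R, forskolin-primed (10 uM, 48 h) before 48 h chemical exposure in 0.1% DMSO.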

[9] = CEETOX_H295R_DOC: CeeTox H295R High-throughput Steroidogenesis Assay for DOC (AID 2283439); details: actives raise or lower the signal
How it was run: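 Human adrenocortical H295R cells, passages up to 10, received 10 uM forskolin for 48 h before chemical addition. After another 48 h exposure in 0.1% DMSO, secreted DOC was measured by LC-MS/MS, with gain or loss fitted against DMSO controls.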

[10] = CEETOX_H295R_PROG: CeeTox H295R High-throughput Steroidogenesis Assay for Progesterone (PROG) (AID 2283442); details: actives raise or lower the signal
How it was run: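 Measured analyte is progesterone secreted by H295R cells at 48 h of chemical treatment, following 10 uM forskolin priming. Quantitation used HPLC-MS/MS against a 7-point standard curve; cytotoxicity was checked by MTT absorbance.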

[11] = read-out: Cyclin D2 (CCND2), CCND2 (gene 894); assay: LTEA_HepaRG_CCND2: Life Technologies and Expression Analysis (LTEA) Assay for Cyclin D2 (CCND2) using HepaRG (AID 2283449); details: mRNA level, 48 h; actives raise or lower the signal;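 note: CCND2 transcript measured by TaqMan qRT-PCR and normalised to three housekeeping genes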
How it was run: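 HepaRG, 48 h dosing, 8-pt half-log curve from 100 uM, 0.5% DMSO; duplicate wells. Readout: CCND2 transcript by microfluidic qRT-PCR, housekeeping-normalised; bidirectional fit vs DMSO baseline.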

[12] = read-out: Cyclin Dependent Kinase Inhibitor 1A (CDKN1A), CDKN1A (gene 1026); assay: LTEA_HepaRG_CDKN1A: Life Technologies and Expression Analysis (LTEA) Assay for Cyclin Dependent Kinase Inhibitor 1A (CDKN1A) using HepaRG (AID 2283450); details: mRNA level, 48 h; actives raise or lower the signal
How it was run: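 Gain or loss of CDKN1A transcript is scored by bidirectional fitting against 0.5% DMSO vehicle. Human HepaRG cultures receive chemicals for 48 h across an 8-point series peaking at 100 uM; expression comes from qRT-PCR.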

[13] = read-out: Cyclin D1 (CCND1), CCND1 (gene 595); assay: LTEA_HepaRG_CCND1: Life Technologies and Expression Analysis (LTEA) Assay for Cyclin D1 (CCND1) using HepaRG (AID 2283451); details: mRNA level, 48 h; actives raise or lower the signal;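 for AC50: differentiated human HepaRG liver cells in serum-free induction medium; TaqMan qRT-PCR transcript level normalised to ACTB GAPDH and POLR2A housekeeping genes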
How it was run: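 Expression change is measured by qRT-PCR in HepaRG cells after 48 h treatment across eight concentrations topping at 100 uM, with duplicate wells and DMSO (0.5%) serving as baseline for bidirectional fitting.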

[14] = read-out: catalase (CAT), CAT (gene 847); assay: LTEA_HepaRG_CAT: Life Technologies and Expression Analysis (LTEA) Assay for catalase (CAT) using HepaRG (AID 2283452); details: mRNA level, 48 h; actives raise or lower the signal;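 for AC50: TaqMan qRT-PCR signal normalized to ACTB GAPDH and POLR2A housekeeping genes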
How it was run: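 HepaRG cells in serum-free induction medium, 0.5% DMSO vehicle, exposed 48 h in duplicate over 8 half-log concentrations from 100 uM. CAT mRNA measured by qRT-PCR, normalized to ACTB, GAPDH, POLR2A; bidirectional fit versus DMSO.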

[15] = read-out: flavin-containing dimethylaniline monooxygenases 3 (FMO3), FMO3 (gene 2328); assay: LTEA_HepaRG_FMO3: Life Technologies and Expression Analysis (LTEA) Assay for flavin-containing dimethylaniline monooxygenases 3 (FMO3) using HepaRG (AID 2283453); details: mRNA level, 48 h; actives raise or lower the signal
How it was run: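 Eight-point concentration-response in serum-free HepaRG cultures (top 100 uM, 0.5% DMSO, 48 h). Read-out: FMO3 mRNA level normalized to three endogenous control genes, fitted bidirectionally versus vehicle.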

[16] = CEETOX_H295R_ANDR: CeeTox H295R High-throughput Steroidogenesis Assay for Androstenedione (ANDR) (AID 2283436); details: actives raise or lower the signal;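 note: human H295R adrenal cells exposed for 48 h with androstenedione measured in medium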
How it was run: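 48 h chemical exposure, H295R cells, DMEM/F12 + ITS+ and Nu-Serum. Medium androstenedione: MTBE extraction, C18 reverse-phase HPLC, ESI+ MS/MS. Fit bidirectional vs DMSO; MTT viability in same wells.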

[17] = read-out: Fatty acid synthase (Homo sapiens) (UniProt P49327); assay: LTEA_HepaRG_FASN: Life Technologies and Expression Analysis (LTEA) Assay for Fatty Acid Synthase (FASN) using HepaRG (AID 2283448); details: mRNA level, 48 h; actives raise or lower the signal;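 for AC50: differentiated human HepaRG liver cells in serum-free induction medium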
How it was run: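 HepaRG, 48 h exposure, 8-pt half-log series top 100 uM, 0.5% DMSO vehicle, duplicates. Readout: FASN transcript by Fluidigm qRT-PCR; housekeeping-normalized; bidirectional curve fit vs DMSO baseline.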

[18] = read-out: Tumor necrosis factor receptor superfamily member 6 (Homo sapiens) (UniProt P25445); assay: LTEA_HepaRG_FAS: Life Technologies and Expression Analysis (LTEA) Assay for Fas cell surface death receptor (FAS) using HepaRG (AID 2283447); details: mRNA level, 48 h; actives raise or lower the signal
How it was run: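 Differentiated HepaRG cells in serum-free induction medium were exposed 48 h to 8 half-log concentrations up to 100 uM in 0.5% DMSO, in duplicate. FAS mRNA was measured by qRT-PCR normalised to ACTB, GAPDH and POLR2A; bidirectional fit versus DMSO.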

Measured: AC50

Fatty acid synthase (Homo sapiens), sequence (P49327 whole entry, looked up): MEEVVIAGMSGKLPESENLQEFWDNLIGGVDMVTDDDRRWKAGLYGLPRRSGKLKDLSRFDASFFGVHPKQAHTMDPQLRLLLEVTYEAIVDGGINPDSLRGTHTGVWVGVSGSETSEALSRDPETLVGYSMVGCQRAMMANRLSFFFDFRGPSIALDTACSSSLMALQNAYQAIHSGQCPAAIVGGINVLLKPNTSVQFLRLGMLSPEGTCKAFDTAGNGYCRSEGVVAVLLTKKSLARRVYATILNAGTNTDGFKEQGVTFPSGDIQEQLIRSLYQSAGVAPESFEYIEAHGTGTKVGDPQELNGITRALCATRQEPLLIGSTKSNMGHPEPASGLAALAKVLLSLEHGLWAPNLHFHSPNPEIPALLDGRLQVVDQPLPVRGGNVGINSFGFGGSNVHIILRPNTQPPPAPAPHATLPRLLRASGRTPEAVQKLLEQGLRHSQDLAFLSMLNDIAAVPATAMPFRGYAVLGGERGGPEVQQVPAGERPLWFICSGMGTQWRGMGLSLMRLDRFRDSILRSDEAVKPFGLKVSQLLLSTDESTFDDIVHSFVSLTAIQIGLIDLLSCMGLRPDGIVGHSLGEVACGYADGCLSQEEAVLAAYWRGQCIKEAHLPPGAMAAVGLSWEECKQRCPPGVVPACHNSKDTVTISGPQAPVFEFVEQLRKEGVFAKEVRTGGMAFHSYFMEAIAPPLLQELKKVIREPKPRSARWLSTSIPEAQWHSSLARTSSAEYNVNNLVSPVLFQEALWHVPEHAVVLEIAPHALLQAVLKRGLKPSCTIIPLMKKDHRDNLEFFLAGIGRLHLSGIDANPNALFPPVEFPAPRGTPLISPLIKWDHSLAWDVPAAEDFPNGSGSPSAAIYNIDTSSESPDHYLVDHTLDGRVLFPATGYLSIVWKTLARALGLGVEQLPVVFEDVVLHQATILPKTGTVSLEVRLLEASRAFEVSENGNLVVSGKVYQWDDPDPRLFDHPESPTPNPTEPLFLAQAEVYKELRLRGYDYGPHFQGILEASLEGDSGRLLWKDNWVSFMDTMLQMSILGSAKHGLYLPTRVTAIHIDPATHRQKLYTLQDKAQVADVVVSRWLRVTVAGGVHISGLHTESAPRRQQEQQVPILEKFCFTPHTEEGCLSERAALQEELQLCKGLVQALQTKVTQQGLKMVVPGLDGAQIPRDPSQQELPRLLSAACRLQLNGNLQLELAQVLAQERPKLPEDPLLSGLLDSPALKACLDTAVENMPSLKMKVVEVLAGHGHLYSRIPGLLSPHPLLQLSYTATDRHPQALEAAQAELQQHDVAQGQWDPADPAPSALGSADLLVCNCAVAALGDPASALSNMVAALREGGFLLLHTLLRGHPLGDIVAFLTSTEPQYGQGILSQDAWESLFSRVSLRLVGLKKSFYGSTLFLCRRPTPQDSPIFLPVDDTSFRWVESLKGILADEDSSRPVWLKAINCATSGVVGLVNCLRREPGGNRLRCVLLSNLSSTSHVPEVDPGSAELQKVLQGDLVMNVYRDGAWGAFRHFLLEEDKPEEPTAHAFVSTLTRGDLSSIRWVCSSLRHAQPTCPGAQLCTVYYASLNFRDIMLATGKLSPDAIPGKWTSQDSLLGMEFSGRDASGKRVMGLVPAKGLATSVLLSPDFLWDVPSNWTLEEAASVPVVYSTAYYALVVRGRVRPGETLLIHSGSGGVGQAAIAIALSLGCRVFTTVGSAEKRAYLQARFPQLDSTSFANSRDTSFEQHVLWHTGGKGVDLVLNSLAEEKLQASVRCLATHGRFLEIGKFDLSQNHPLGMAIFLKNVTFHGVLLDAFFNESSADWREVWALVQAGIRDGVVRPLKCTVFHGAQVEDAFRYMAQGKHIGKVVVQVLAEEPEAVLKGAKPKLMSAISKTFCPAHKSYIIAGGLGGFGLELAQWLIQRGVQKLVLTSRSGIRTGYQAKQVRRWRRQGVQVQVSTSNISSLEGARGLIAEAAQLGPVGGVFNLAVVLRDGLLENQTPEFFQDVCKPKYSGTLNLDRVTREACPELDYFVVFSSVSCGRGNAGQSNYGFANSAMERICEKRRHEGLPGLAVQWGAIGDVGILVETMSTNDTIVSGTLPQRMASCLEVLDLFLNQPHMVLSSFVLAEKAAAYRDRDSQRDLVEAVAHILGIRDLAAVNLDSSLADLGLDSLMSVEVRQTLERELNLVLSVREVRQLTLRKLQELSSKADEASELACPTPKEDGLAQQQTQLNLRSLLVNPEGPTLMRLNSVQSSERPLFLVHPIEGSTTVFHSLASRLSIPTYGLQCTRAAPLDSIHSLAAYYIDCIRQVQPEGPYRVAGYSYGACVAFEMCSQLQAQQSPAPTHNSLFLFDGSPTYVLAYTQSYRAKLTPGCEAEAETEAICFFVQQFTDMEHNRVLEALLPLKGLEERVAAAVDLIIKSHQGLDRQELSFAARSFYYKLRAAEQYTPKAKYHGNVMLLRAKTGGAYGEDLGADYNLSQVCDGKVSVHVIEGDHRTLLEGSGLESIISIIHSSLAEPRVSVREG

CCOP(=S)(OCC)Oc1ccc([N+](=O)[O-])cc1
inactive: [1] | [2] | [3] | [5] | [7] | [11] | [12] | [13] | [14] | [15]
active: [4] 2.57 µM | [6] 390 nM | [8] 1.93 µM | [9] 775 nM | [10] 444 nM

COc1ccc(C(=CC(=O)N2CCOCC2)c2ccc(Cl)cc2)cc1OC
inactive: [1] | [2] | [3] | [4] | [5] | [6] | [16] | [7] | [9] | [10] | [17] | [11] | [12] | [13] | [14] | [15]
active: [8] 35.2 µM

COP(=O)(NC(C)=O)SC (configuration not stated)
inactive: [1] | [2] | [3] | [4] | [6] | [7] | [8] | [9] | [10] | [18] | [17] | [12] | [13] | [14]

CCOP(=S)(Oc1cnc(C(C)(C)C)nc1)OC(C)C (configuration not stated)
active: [1] 78.8 µM | [17] 82.4 µM | [13] 50 µM | [14] 5.63 µM
inactive: [1] | [2] | [3] | [11] | [12]

CCC(CC)Nc1c([N+](=O)[O-])cc(C)c(C)c1[N+](=O)[O-]
inactive: [1] | [2] | [3] | [17] | [11] | [12] | [13] | [14] | [15]
active: [1] 82.1 µM

CCc1cnc(C2=NC(C)(C(C)C)C(=O)N2)c(C(=O)O)c1 (configuration not stated)
inactive: [1] | [2] | [3] | [18] | [17] | [11] | [12] | [13] | [14] | [15]

CCNc1nc(Cl)nc(NC(C)(C)C#N)n1
inactive: [1] | [2] | [3] | [4] | [5] | [6] | [7] | [8] | [9] | [10] | [18] | [17] | [11] | [12] | [13] | [14] | [15]

Reference: PubChem BioAssay (EPA / NIEHS)
